A selection: hits, their analogues and other compounds. The true share with any hit is near 7.5%.
ELG1 DNA repair – qHTS screen for small molecules that inhibit ELG1-dependent DNA repair in human embryonic kidney (HEK293T) cells expressing luciferase-tagged ELG1. HEK293T ELG1-luciferase reporter, luminescence, 16 h; DNA damage induced by 5-fluorouridine. Potency, µM (highest dose often 46.1 µM), actives largely listed as inhibitors. 330,000 tested, 2.3% active; also: nearly all actives have a fitted effect of over 55% in size
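Quantitative HTS, concentration-response format. 2,000 cells/well co-treated with 5-fluorouridine and compound, 16 hr in 5% CO2 at 37 °C; ONE-Glo luminescence read after 30 min.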
B2AR arrestin – qHTS assay of beta-arrestin-biased ligands of beta2-adrenergic receptor. AID 492947, 2010. Beta-2 adrenergic receptor (Homo sapiens), P07550. Potency, µM (titrated, usually from 46.1 µM), usual class: activators. 330,000 tested, 0.02% active. beta-arrestin recruitment to beta2AR, cell-based reporter; also: nearly all actives have a fitted effect of over 65% in size
TSHR antagonist – Antagonists of the Thyroid Stimulating Hormone Receptor: HTS campaign; activity change, negative = inhibition, % at 11.5 µM; Thyrotropin receptor (Homo sapiens), P16473; TSHR-expressing cells, TSH-stimulated cAMP HTRF, 2 h; active compounds read low; 330,000 tested, 0.2% active;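 active = activity change below a set negative limit, meaning inhibition stronger than a set level, cut at about -70% in these data; inconclusive = activity change between two set negative limits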
Target sequence (P16473 whole entry, looked up): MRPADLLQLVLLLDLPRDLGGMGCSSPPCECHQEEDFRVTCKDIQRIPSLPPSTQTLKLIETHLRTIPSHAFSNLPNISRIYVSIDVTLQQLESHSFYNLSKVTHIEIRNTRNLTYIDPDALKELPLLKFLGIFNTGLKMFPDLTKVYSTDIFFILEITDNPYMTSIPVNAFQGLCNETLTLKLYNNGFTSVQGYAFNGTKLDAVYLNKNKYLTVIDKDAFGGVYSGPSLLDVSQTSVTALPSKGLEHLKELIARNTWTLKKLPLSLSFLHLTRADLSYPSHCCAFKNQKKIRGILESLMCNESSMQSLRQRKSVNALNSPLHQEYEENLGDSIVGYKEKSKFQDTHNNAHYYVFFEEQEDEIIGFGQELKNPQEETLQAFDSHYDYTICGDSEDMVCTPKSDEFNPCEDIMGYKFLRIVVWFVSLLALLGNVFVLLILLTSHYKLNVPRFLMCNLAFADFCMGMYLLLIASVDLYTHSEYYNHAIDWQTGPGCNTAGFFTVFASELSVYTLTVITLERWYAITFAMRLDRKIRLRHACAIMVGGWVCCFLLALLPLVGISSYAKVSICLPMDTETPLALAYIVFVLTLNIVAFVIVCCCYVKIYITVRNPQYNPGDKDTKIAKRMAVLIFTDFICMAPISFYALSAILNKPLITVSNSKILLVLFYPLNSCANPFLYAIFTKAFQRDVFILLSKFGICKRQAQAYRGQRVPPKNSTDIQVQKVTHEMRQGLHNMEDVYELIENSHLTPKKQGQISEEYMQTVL
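Antagonism was scored as loss of TSH-driven cAMP in TSHR cells, stimulated with 4nM TSH (EC80) for 2 hours at 37 deg C and detected by homogeneous HTRF competition immunoassay.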
Gal4-VP16 FLuc – VP16 counterscreen qHTS for inhibitors of ROR gamma transcriptional activity | Drosophila S2 Gal4-VP16 UAS-luciferase, luminescence, 20 h | Potency, µM (series often up to 53.6 µM), hits mostly inhibitors | 310,000 tested, 3.5% active | AID 2546, 2010;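 also: Gal4-VP16 expression switched on by copper sulfate through the metallothionein promoter; nearly all actives have a fitted effect of over 50% in size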
RORgamma inh – qHTS for inhibitors of ROR gamma transcriptional activity. 310,000 tested, 5.4% active. AID 2551, 2010. Nuclear receptor ROR-gamma (Mus musculus), P51450. Drosophila S2 Gal4-RORgamma UAS-luciferase reporter, 20 h. Potency, µM (titrated, usually from 53.6 µM), hits mostly inhibitors; also: nearly all actives have a fitted effect of over 60% in size
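Compounds are pin-transferred onto Drosophila Schneider cells expressing a copper-inducible Gal4–ROR gamma transactivation domain fusion. After 1 hr, copper sulfate is added to 700 uM final; luciferase is read 20 hr later.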
Each line names hits and unclear results; the compound was inactive in the other large screens. Unless noted, calls follow the shape of the dose curve; as a rule, active = well fitted curve in the direction sought with a large enough effect; inconclusive = small, poorly fitted or top-dose-only effect, or another doubt; inactive = no such curve, though single readings can be large; an effect the other way counts as inactive or inconclusive.

COc1ccc2c(c1)c(/C=N/Nc1nc3ccccc3[nH]1)c(C)n2C	ELG1 DNA repair inconclusive, Gal4-VP16 FLuc 16µM, RORgamma inh 3.5µM
O/C(=C\c1ccc2ccccc2n1)c1ccc(O)cc1O	ELG1 DNA repair inconclusive, Gal4-VP16 FLuc 8.9µM, RORgamma inh 2.8µM
O=C1N/C(=C/c2cccn2-c2ccc(F)cc2)C(=O)N1Cc1ccccc1F	none
C/C(=N\NC(=O)c1nonc1N)c1cccs1	ELG1 DNA repair inconclusive, RORgamma inh 0.32µM
Cc1ccccc1OCC(=O)Nc1cccc(S(=O)(=O)NC2=NCCCCC2)c1	none (no result: Gal4-VP16 FLuc, RORgamma inh)
Cc1ccccc1C(=O)N1CCN(CCNC(=O)C(=O)Nc2ccc(Br)cc2)CC1	ELG1 DNA repair 21µM
O=C(NN=C1c2ccccc2-c2ccccc21)c1cccc(Br)c1	ELG1 DNA repair inconclusive, Gal4-VP16 FLuc 3.16µM, RORgamma inh 1.78µM
Cc1c(C(=O)NN2CCOCC2)oc2c1ccc1ccccc12	none
CC(C)(C)OC(=O)N1CCC(C(=O)Nc2cccc(C(=O)N3CCOCC3)c2)CC1	none (no result: Gal4-VP16 FLuc, RORgamma inh)
CC1=CC(C)(C)Nc2ccc(OC(=O)CN3C(=O)CCC3=O)cc21	ELG1 DNA repair inconclusive, Gal4-VP16 FLuc 7.1µM, RORgamma inh 5.6µM
O=c1c2ccccc2nnn1CSc1nc2ccccc2c(=O)n1CCCO	RORgamma inh 10µM
O=C1C(C=NCc2ccccn2)=C(O)c2ccccc21	ELG1 DNA repair inconclusive, Gal4-VP16 FLuc 5.01µM, RORgamma inh 2.51µM
CC(C)C[C@@H](CC(=O)N[C@@H](CCC(=O)O)CC(=O)O)NC(=O)[C@@H]1CNCC[C@H]1NC(=O)C[C@@H](NC(=O)C[C@H](CO)NC(=O)[C@@H]1CCCC[C@H]1N)C(C)C	none (no result: ELG1 DNA repair, B2AR arrestin, TSHR antagonist)
COc1ccc(CCNC(=O)CSc2ccc(-c3cccs3)nn2)cc1OC	none
CC(=O)Nc1ccc(S(=O)(=O)NCCOc2ccc(Cl)cc2C)cc1	ELG1 DNA repair inconclusive, Gal4-VP16 FLuc 5µM, RORgamma inh inconclusive
COc1ccc(C2=Nn3c(nnc3-c3cccc(OC)c3OC)SC2)cc1	none (no result: ELG1 DNA repair, B2AR arrestin, TSHR antagonist)
CCCCN(C)CCC(=O)Nc1ccc2c(c1)CCC2	ELG1 DNA repair 15µM, RORgamma inh inconclusive
C=CCOC(=O)N[C@H](/C(C(=O)OC)=C(\C)NCc1ccccc1)c1cccc(C(F)(F)F)c1	none (no result: ELG1 DNA repair, B2AR arrestin, TSHR antagonist)
CCn1c(SCC(=O)Nc2ccccc2N2CCCCC2)nc2c1c(=O)n(C)c(=O)n2C	ELG1 DNA repair 18µM
Cc1ccccc1N=C1NC(=O)/C(=C/c2cccnc2)S1	ELG1 DNA repair 20.6µM
COCCCn1c(SCC(=O)NC2CCCC2)nnc1-c1ccncc1	none
CCOC(=O)c1cc(-c2ccc(OC)cc2)n[nH]1	ELG1 DNA repair inconclusive
Cc1nc(N/N=C/c2ccc(Br)cc2)cc(N2CCOCC2)n1	ELG1 DNA repair 15µM, RORgamma inh inconclusive
Cc1onc(-c2ccccc2)c1C(=O)NNC(=S)NC(=O)/C=C/c1cccs1	Gal4-VP16 FLuc 4.5µM, RORgamma inh 3.5µM
COc1ccc(C(=O)Nc2c(N)nc(SCC(=O)NCC3CCCO3)[nH]c2=O)cc1 (stereo not given)	none
COc1cc2c(cc1OC)C1(NCC2)C(=O)Nc2ccccc21 (stereo not given)	none
CN(C)c1ccc(NC(=O)/C=C/c2ccccc2Cl)cc1	ELG1 DNA repair inconclusive, RORgamma inh 0.056µM
O=C(N/N=C/c1c[nH]c2ccccc12)c1cc(Cl)ccc1O	ELG1 DNA repair inconclusive, Gal4-VP16 FLuc 6.31µM, RORgamma inh 5.01µM
Cc1onc(-c2ccccc2)c1C(=O)NC(=S)NNC(=O)c1ccncc1	Gal4-VP16 FLuc inconclusive, RORgamma inh inconclusive

Assay outcomes deposited in PubChem by National Center for Advancing Translational Sciences (NCATS).
